{"source": "PubChem BioAssay (NCATS)", "note": "Inconclusive results are not listed. A number with no mark means an inactive call. Activity calls are given as the source filed them. Calls follow the shape of the dose curve; as a rule, active = well fitted cell-killing curve with a large enough effect; inconclusive = small, poorly fitted or top-dose-only effect; inactive = flat fitted curve, though single readings scatter.", "data": [{"assay": "Cellular viability qHTS for adrenocortical cancer (ACC) cell line SW-13 (AID 1963989);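 also: cells grown in serum-free medium with ITS supplement; % is scaled to controls: 0 for no effect and ±100 for the full control effect; nearly all actives have a fitted effect of over 65% in size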", "settings": "SW-13 ACC cells viability, CellTiter-Glo, 48 h; activity (max response): stronger effect = lower value", "procedure,_shortened": "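Compound titrations (up to 46 uM final, in DMSO) were applied to SW-13 cells for 48 h at 37C/5% CO2. Reading used CellTiter-Glo after 20 min at room temperature; fitted curves yielded IC50 and efficacy.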", "units": {"activity (max response)": "%"}, "values": [{"smiles": "O=C(O)CC(C(=O)O)n1c(O)c(C2=c3cc(Br)ccc3=NC2=O)sc1=S", "note": "(centres undefined)", "activity (max response)": -4.1}, {"smiles": "Cc1ccc(S(=O)(=O)NC(=O)NC2CCCCCCC2)cc1", "activity (max response)": 11.9}, {"smiles": "c1ccc2c(c1)CCc1ccccc1N2", "activity (max response)": -6.25}, {"smiles": "OCc1ccc(Cl)cc1Cl", "activity (max response)": -2}, {"smiles": "NC1=N[C@@]2(c3cc(NC(=O)c4ccc(F)cn4)ccc3F)COC[C@H]2CS1", "activity (max response)": -8.2}, {"smiles": "O=C(O)C1(C(=O)O)CCC1.[NH2-].[NH2-].[Pt+2]", "activity (max response)": 10.4}, {"smiles": "COc1ccc(CCN(C)CCCN2CCc3cc(OC)c(OC)cc3CC2=O)cc1OC", "activity (max response)": 5.36}, {"smiles": "O=C1NC(=O)C(c2ccccc2)(c2ccccc2)N1", "activity (max response)": -5.02}, {"smiles": "COC(=O)CCCCC(CCSS/C(CCO)=C(\\C)N(C=O)Cc1cnc(C)nc1N)SC(C)=O", "note": "(centres undefined)", "activity (max response)": 8.22}, {"smiles": "COc1cccc2c1c(O)c(C(=O)N(C)c1ccc(C(F)(F)F)cc1)c(=O)n2C", "activity (max response)": -27.3}]}, {"assay": "Cellular viability qHTS for adrenocortical cancer (ACC) cell line NCI-H295R (AID 1963990); also: nearly all actives have a fitted effect of over 60% in size; also: potency is read from the fitted curve at half-maximal effect;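 as to activity change, negative = viability loss: 0% = DMSO only wells and -100% = full killing with cytotoxic reference compound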", "settings": "CellTiter-Glo ATP luminescence, 48 h; series mostly up to 46.1 µM; activity change, negative = viability loss: at the top concentration", "procedure,_shortened": "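Readout: CellTiter-Glo luminescence, 20 min RT. Exposure: 48 h, 37C/5% CO2. Cells: NCI-H295R, ITS-DMEM serum-free. Range: up to 46 uM. Analysis: 4PL fit, IC50 plus efficacy.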", "units": {"activity change, negative = viability loss": "%"}, "values": [{"smiles": "Cc1c(-c2ccc(-c3ccccc3F)cc2)nc2ccc(F)cc2c1C(=O)O", "activity change, negative = viability loss": -18.7}, {"smiles": "CCCC(CCC)(C(=O)OCC)C(=O)OCC", "activity change, negative = viability loss": 4.55}, {"smiles": "O=C(O)CC(C(=O)O)n1c(O)c(C2=c3cc(Br)ccc3=NC2=O)sc1=S", "note": "(centres undefined)", "activity change, negative = viability loss": -10.6}, {"smiles": "Cn1cc(-c2ccc(-c3cncc(Cl)c3N3CCC4(CCNC4=O)CC3)cc2)cn1", "activity change, negative = viability loss": -16}, {"smiles": "N#C/C(=C1/SC[C@@H](c2ccc(Cl)cc2Cl)S1)n1ccnc1", "activity change, negative = viability loss": -5.06}, {"smiles": "Cc1ccc(S(=O)(=O)NC(=O)NC2CCCCCCC2)cc1", "activity change, negative = viability loss": -8.62}, {"smiles": "CCOC(=O)[C@H](CCc1ccccc1)N[C@@H](C)C(=O)N(CC(=O)O)C1Cc2ccccc2C1", "activity change, negative = viability loss": -16.2}, {"smiles": "c1ccc2c(c1)CCc1ccccc1N2", "activity change, negative = viability loss": -22.7}, {"smiles": "OCc1ccc(Cl)cc1Cl", "activity change, negative = viability loss": -25.2}, {"smiles": "NC1=N[C@@]2(c3cc(NC(=O)c4ccc(F)cn4)ccc3F)COC[C@H]2CS1", "activity change, negative = viability loss": -21.6}, {"smiles": "O=C1OC2(c3ccccc31)c1cc(I)c(O)c(I)c1Oc1c2cc(I)c(O)c1I", "activity change, negative = viability loss": -5.38}, {"smiles": "O=C(O)C1(C(=O)O)CCC1.[NH2-].[NH2-].[Pt+2]", "activity change, negative = viability loss": -18.6}, {"smiles": "CC(C)(C)NCC(O)c1cc(O)cc(O)c1", "note": "(centres undefined)", "Potency": "25.9 µM (active)"}, {"smiles": "Cc1cccc(/C=N/Nc2cc(N3CCOCC3)nc(OCCc3ccccn3)n2)c1", "Potency": "28.2 µM (active)"}, {"smiles": "O=C(Nc1ccc2[nH]nc(-c3ccncc3)c2c1)[C@@H]1CCN(CC(=O)N2CCN(c3ccc(-c4ncccn4)cc3)CC2)C1", "activity change, negative = viability loss": -30.5}, {"smiles": "CO[C@@H]1[C@@H](OC)[C@H](C)[C@@](O)(CC(=O)O)O[C@H]1[C@H](C)[C@H]1O[C@@]2(CC[C@@](C)([C@H]3CC[C@@](C)([C@@H]4O[C@@H]([C@H]5O[C@](C)(O)[C@H](C)C[C@@H]5C)C[C@@H]4OC4C[C@H](OC)[C@@H](OC)[C@H](C)O4)O3)O2)C[C@H](O)[C@H]1C", "note": "(some centres undefined)", "Potency": "1.16 µM (active)"}, {"smiles": "COc1ccccc1C(=O)Nc1cc2c(cc1N1CCNC[C@H]1C)n(C)c(=O)n2C", "activity change, negative = viability loss": -29.7}, {"smiles": "C[C@@H]1[C@H](O)[C@@H](C)/C=C/C=C/C=C/C=C/C=C/C=C/C=C/[C@H](O[C@@H]2O[C@H](C)[C@@H](O)[C@H](N)[C@@H]2O)C[C@@H]2O[C@](O)(C[C@@H](O)C[C@@H](O)[C@H](O)CC[C@@H](O)C[C@@H](O)CC(=O)O[C@H]1C)C[C@H](O)[C@H]2C(=O)O", "activity change, negative = viability loss": 10.2}, {"smiles": "O=C(O)C(Cc1cc(I)c(O)c(I)c1)c1ccccc1", "note": "(centres undefined)", "activity change, negative = viability loss": -9.08}, {"smiles": "CCS(=O)(=O)Nc1ccc(Oc2ccc(F)cc2F)c(-c2cn(C)c(=O)c3[nH]ccc23)c1", "Potency": "5.01 µM (active)"}, {"smiles": "C#C[C@]1(OC(C)=O)CC[C@H]2[C@@H]3CCC4=C/C(=N/O)CC[C@@H]4[C@H]3CC[C@@]21CC", "Potency": "20.6 µM (active)"}, {"smiles": "COc1ccc(CCN(C)CCCN2CCc3cc(OC)c(OC)cc3CC2=O)cc1OC", "activity change, negative = viability loss": -9.05}, {"smiles": "Oc1ccc(O)cc1", "activity change, negative = viability loss": -19.7}, {"smiles": "O=C(O)Cc1ccc(OCCNC[C@H](O)c2ccccc2)cc1", "activity change, negative = viability loss": -6.57}, {"smiles": "CN1CCCN(C(c2ccccc2)c2ccc(Cl)cc2)CC1", "note": "(centres undefined)", "Potency": "23.1 µM (active)"}, {"smiles": "O=C(O)c1ccc(-n2nc(-c3ccccc3O)nc2-c2ccccc2O)cc1", "Potency": "31.6 µM (active)"}, {"smiles": "O=C1NC(=O)C(c2ccccc2)(c2ccccc2)N1", "activity change, negative = viability loss": -19.5}, {"smiles": "CC(=O)C1CCC2C3CCC4=CC(=O)CCC4(C)C3CCC12C", "note": "(centres undefined)", "activity change, negative = viability loss": -23.3}, {"smiles": "Oc1ccc(CCNCCCCCCNCCc2ccccc2)cc1O", "Potency": "16.4 µM (active)"}, {"smiles": "COC(=O)CCCCC(CCSS/C(CCO)=C(\\C)N(C=O)Cc1cnc(C)nc1N)SC(C)=O", "note": "(centres undefined)", "activity change, negative = viability loss": 3.55}, {"smiles": "COc1cccc2c1c(O)c(C(=O)N(C)c1ccc(C(F)(F)F)cc1)c(=O)n2C", "activity change, negative = viability loss": -14.1}, {"smiles": "Cc1ccsc1C(=CCCN1CCC[C@@H](C(=O)O)C1)c1sccc1C", "Potency": "inactive"}, {"smiles": "O=C1CN(/N=C/c2ccc([N+](=O)[O-])o2)C(=O)N1", "Potency": "18.4 µM (active)"}, {"smiles": "CCCCOc1ccc(C(=O)CCN2CCCCC2)cc1", "Potency": "8.2 µM (active)"}, {"smiles": "CCOC(=O)N1CCN(/[N+]([O-])=N/Oc2ccc([N+](=O)[O-])cc2[N+](=O)[O-])CC1", "Potency": "22.4 µM (active)"}, {"smiles": "CCCCNc1ccc(C(=O)OCCOCCOCCOCCOCCOCCOCCOCCOCCOC)cc1", "activity change, negative = viability loss": -6.32}, {"smiles": "C=C1C[C@H]2[C@@H]3C=C(C)C4=CC(=O)CC[C@]4(C)[C@H]3CC[C@]2(C)[C@@]1(OC(C)=O)C(C)=O", "activity change, negative = viability loss": -11.1}, {"smiles": "CSc1ccc(/C=C2/C(C)=C(CC(=O)O)c3cc(F)ccc32)cc1", "Potency": "25.9 µM (active)"}, {"smiles": "COC(=O)[C@@H](N)Cc1ccc(O)c(O)c1", "activity change, negative = viability loss": -8.67}]}]}
